# Key:
# Assay in all cases: DAPPL (digital affinity profiling via proximity ligation, sequencing); 10 mM Tris-HCl pH 7.5, 50 mM NaCl, 1 mM DTT, 4% glycerol, room temperature, 30 min; GST-TFs on glutathione beads, 16-mer random dsDNA library, 0.1% formaldehyde crosslink after washing; high values mean tight binding
# FLI1 = target: T1, FLI1 (Homo sapiens, UniProt Q01543 1-452); details: protein: recombinant; tags: N-terminal GST; dsDNA, one strand shown
# T1 sequence: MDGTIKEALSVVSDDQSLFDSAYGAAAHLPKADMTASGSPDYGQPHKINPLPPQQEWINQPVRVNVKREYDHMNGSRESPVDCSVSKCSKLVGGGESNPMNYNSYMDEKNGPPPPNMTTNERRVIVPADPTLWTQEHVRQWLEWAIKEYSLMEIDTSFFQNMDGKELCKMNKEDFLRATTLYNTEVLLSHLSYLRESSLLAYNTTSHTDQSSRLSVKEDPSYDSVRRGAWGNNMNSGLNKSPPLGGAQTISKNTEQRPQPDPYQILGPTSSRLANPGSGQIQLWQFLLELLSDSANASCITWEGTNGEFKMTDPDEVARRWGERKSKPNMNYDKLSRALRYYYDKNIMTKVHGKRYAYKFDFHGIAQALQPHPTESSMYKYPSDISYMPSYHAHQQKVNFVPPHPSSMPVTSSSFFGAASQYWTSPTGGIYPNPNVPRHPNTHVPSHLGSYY
# Summary of the method: (§1)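 In yeast, human transcription factors were expressed with a GST fusion, then pulled down on glutathione beads and given DNA barcodes. Pooled with a tag-only sample, they were exposed to 200 nmole of a 16-mer random double-stranded DNA library (Tris/NaCl/DTT/glycerol buffer, room temperature, 30 min), washed, crosslinked with 0.1% formaldehyde, proximity-ligated using BsaI/T4 ligase for 1 h at 37 °C, PCR-amplified and read on an Illumina NextSeq500. Each hexamer's frequency of reads for a factor, divided by the matching frequency for the tag-only sample, gives the binding signal.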
# ELK1 = target: T2, ELK1 (Homo sapiens, UniProt P19419 1-428); details: protein: recombinant; tags: N-terminal GST; dsDNA, one strand shown
# T2 sequence: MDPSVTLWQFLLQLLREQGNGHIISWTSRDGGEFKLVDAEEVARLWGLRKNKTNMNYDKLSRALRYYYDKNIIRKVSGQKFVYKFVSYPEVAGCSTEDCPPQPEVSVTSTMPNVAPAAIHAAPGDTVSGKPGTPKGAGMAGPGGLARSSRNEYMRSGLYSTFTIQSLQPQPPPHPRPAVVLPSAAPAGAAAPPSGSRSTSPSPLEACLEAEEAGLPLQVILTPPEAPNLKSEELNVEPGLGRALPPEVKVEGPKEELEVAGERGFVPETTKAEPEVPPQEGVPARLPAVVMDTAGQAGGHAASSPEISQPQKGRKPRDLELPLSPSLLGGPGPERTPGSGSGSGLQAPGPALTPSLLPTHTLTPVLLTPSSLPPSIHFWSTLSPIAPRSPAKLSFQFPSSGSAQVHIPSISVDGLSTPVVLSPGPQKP
# Summary of the method: as §1
# GABPA = target: T3, GABPA (Homo sapiens, UniProt Q06546 1-454); details: protein: recombinant; tags: N-terminal GST; dsDNA, one strand shown
# T3 sequence: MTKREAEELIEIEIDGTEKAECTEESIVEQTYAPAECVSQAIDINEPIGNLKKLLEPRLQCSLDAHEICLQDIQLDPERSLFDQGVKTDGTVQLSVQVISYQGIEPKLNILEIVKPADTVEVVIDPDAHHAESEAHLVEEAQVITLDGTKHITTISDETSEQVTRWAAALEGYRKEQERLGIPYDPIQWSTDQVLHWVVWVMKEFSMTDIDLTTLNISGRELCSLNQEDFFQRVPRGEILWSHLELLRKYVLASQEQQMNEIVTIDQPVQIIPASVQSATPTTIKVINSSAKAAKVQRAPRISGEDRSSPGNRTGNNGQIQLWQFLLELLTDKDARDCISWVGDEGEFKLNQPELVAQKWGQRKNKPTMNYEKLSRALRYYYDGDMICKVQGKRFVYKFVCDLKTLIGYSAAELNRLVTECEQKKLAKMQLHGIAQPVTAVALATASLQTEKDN
# Summary of the method: as §1
# ERG = target: T4, ERG (Homo sapiens, UniProt P11308 1-479); details: protein: recombinant; tags: N-terminal GST; dsDNA, one strand shown
# T4 sequence: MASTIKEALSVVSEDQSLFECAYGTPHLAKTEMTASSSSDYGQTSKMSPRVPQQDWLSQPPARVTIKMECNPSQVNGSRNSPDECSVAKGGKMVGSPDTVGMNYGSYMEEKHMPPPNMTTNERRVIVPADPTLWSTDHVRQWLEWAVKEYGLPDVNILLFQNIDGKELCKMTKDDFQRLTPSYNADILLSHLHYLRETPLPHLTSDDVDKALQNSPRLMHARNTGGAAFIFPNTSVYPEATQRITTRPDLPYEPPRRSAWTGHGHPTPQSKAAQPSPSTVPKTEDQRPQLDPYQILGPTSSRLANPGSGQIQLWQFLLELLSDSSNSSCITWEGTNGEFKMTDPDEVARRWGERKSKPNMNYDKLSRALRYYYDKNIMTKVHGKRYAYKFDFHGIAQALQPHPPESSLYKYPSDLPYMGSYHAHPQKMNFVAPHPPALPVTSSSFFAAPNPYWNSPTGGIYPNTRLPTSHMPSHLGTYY
# Summary of the method: as §1
# ELF1 = ELF1 (Homo sapiens, UniProt P32519 1-619); details: protein: recombinant; tags: N-terminal GST; dsDNA, one strand shown
# Summary of the method: as §1
# EHF = target: T5, EHF (Homo sapiens, UniProt Q9NZC4 1-300); details: protein: recombinant; tags: N-terminal GST; dsDNA, one strand shown
# T5 sequence: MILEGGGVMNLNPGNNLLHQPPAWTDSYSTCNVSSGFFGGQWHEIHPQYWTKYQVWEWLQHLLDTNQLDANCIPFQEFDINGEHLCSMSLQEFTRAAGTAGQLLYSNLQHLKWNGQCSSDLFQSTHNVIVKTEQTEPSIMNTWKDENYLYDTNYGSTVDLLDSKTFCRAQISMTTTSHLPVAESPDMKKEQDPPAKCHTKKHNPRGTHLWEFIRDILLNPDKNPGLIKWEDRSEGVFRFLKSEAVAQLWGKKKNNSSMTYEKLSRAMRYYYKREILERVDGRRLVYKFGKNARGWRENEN
# Summary of the method: as §1
# SPI1 = SPI1 (Homo sapiens, UniProt P17947 1-270); details: protein: recombinant; tags: N-terminal GST; dsDNA, one strand shown
# Summary of the method: as §1
# SPIB = SPIB (Homo sapiens, UniProt Q01892 1-262); details: protein: recombinant; tags: N-terminal GST; dsDNA, one strand shown
# Summary of the method: as §1
# ELK3 = target: T6, ELK3 (Homo sapiens, UniProt P41970 1-407); details: protein: recombinant; tags: N-terminal GST; dsDNA, one strand shown
# T6 sequence: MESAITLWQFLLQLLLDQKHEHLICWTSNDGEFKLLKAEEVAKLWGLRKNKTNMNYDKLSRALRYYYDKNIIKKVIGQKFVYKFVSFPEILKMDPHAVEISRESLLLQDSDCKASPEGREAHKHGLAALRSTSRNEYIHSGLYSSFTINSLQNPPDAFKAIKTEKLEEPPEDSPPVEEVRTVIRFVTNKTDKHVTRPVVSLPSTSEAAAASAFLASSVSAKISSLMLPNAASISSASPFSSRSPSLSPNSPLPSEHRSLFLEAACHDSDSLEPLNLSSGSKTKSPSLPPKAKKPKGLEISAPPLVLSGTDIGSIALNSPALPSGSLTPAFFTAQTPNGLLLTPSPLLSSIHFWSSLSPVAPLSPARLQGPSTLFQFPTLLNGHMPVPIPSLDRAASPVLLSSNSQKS
# Summary of the method: as §1
# FEV = target: T7, FEV (Homo sapiens, UniProt Q99581 1-238); details: protein: recombinant; tags: N-terminal GST; dsDNA, one strand shown
# T7 sequence: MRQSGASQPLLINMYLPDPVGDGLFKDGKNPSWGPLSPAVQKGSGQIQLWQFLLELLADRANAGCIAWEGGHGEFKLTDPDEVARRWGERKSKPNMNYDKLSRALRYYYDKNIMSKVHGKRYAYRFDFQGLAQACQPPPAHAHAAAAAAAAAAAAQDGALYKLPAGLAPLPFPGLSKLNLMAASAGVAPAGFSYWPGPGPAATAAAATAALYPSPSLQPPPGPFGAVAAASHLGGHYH
# Summary of the method: as §1
# ETV5 = ETV5 (Homo sapiens, UniProt P41161 1-510); details: protein: recombinant; tags: N-terminal GST; dsDNA, one strand shown
# Summary of the method: as §1
# HSF1 = HSF1 (Homo sapiens, UniProt Q00613 1-529); details: protein: recombinant; tags: N-terminal GST; chain copies: 3; dsDNA, one strand shown
# Summary of the method: as §1
# SPIC = target: T8, SPIC (Homo sapiens, UniProt Q8N5J4 1-248); details: protein: recombinant; tags: N-terminal GST; dsDNA, one strand shown
# T8 sequence: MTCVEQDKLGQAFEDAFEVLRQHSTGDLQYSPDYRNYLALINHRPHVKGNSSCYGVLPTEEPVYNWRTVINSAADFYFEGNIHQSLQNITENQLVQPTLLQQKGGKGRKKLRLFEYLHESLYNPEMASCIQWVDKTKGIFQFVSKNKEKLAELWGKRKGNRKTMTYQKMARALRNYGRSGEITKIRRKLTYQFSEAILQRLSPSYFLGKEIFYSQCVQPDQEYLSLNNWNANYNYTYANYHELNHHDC
# Summary of the method: as §1
# ELF4 = ELF4 (Homo sapiens, UniProt Q99607 1-663); details: protein: recombinant; tags: N-terminal GST; dsDNA, one strand shown
# Summary of the method: as §1
# ELK4 = target: T9, ELK4 (Homo sapiens, UniProt P28324-2 1-405); details: protein: recombinant; tags: N-terminal GST; dsDNA, one strand shown
# T9 sequence: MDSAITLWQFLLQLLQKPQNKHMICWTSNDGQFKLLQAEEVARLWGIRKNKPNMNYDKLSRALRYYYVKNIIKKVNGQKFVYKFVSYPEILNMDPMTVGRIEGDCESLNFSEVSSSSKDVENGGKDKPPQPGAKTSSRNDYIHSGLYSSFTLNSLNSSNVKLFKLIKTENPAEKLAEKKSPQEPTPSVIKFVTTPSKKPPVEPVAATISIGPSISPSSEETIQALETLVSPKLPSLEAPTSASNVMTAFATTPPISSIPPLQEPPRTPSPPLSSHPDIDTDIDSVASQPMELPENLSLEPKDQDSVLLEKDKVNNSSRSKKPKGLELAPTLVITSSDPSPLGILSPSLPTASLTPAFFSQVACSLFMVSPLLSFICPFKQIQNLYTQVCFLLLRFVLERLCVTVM
# Summary of the method: as §1
# ETV2 = target: T10, ETV2 (Homo sapiens, UniProt O00321 1-342); details: protein: recombinant; tags: N-terminal GST; dsDNA, one strand shown
# T10 sequence: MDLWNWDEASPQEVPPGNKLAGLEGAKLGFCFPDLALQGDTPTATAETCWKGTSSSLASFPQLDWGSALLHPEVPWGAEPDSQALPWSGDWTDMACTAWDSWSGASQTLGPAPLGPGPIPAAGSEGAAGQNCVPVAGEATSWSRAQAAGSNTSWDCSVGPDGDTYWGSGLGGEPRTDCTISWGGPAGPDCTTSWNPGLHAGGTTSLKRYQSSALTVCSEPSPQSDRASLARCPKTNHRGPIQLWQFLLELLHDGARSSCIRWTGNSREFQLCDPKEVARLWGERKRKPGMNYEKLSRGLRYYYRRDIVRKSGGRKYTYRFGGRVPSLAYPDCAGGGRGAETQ
# Summary of the method: as §1
# ELF3 = target: T11, ELF3 (Homo sapiens, UniProt P78545 1-371); details: protein: recombinant; tags: N-terminal GST; dsDNA, one strand shown
# T11 sequence: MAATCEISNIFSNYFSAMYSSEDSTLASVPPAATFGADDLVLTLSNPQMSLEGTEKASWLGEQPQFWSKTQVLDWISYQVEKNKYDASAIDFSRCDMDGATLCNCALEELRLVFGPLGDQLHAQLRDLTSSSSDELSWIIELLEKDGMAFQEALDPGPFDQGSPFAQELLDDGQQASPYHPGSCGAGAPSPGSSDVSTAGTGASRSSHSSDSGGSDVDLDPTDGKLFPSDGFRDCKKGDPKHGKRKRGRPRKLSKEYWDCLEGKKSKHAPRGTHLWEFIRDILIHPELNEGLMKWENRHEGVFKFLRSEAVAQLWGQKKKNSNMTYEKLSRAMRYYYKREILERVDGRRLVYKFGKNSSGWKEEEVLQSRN
# Summary of the method: as §1
# CRX = CRX (Homo sapiens, UniProt O43186 1-299); details: protein: recombinant; tags: N-terminal GST; dsDNA, one strand shown
# Summary of the method: as §1
# ETV1 = ETV1 (Homo sapiens, UniProt P50549 1-477); details: protein: recombinant; tags: N-terminal GST; dsDNA, one strand shown
# Summary of the method: as §1
# Chain of ELF4 (Q99607 whole entry): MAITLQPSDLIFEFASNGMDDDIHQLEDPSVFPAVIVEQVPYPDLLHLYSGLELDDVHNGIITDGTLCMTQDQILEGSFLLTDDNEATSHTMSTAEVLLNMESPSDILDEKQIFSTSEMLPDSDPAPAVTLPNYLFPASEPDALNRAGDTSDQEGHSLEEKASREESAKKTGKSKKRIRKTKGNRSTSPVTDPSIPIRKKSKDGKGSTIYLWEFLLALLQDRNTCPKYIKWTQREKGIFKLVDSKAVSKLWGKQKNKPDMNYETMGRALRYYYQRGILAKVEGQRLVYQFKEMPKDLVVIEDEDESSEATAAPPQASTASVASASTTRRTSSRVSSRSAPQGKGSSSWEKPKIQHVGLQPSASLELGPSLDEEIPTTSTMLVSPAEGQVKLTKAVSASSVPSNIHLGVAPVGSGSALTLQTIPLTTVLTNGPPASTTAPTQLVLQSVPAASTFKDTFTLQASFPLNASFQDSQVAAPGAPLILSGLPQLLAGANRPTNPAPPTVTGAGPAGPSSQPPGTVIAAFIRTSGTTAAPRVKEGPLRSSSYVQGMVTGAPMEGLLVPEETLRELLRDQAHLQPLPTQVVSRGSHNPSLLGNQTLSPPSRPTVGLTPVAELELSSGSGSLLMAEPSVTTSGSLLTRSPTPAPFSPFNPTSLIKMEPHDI
# Chain of CRX (O43186 whole entry): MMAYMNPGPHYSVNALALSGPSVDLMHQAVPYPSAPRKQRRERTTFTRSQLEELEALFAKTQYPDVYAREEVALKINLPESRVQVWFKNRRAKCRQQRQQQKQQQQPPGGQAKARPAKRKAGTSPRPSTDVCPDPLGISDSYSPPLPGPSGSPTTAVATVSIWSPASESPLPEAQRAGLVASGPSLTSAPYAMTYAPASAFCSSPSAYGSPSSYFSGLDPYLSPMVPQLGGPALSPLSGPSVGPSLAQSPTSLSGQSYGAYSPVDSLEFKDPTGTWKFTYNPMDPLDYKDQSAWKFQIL
# Chain of ETV1 (P50549 whole entry): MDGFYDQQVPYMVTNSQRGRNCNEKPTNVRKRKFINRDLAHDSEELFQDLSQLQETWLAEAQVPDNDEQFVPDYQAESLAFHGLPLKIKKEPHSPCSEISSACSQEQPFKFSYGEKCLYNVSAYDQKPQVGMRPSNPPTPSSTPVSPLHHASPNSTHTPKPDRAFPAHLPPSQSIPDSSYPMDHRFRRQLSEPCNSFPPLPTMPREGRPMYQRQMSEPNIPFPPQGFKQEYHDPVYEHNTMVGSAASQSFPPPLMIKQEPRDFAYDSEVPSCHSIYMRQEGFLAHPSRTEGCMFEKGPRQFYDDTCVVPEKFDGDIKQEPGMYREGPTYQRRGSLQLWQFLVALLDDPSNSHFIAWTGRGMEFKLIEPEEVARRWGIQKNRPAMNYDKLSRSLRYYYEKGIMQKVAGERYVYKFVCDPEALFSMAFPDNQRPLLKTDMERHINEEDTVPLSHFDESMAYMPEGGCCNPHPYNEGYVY
# Chain of ETV5 (P41161 whole entry): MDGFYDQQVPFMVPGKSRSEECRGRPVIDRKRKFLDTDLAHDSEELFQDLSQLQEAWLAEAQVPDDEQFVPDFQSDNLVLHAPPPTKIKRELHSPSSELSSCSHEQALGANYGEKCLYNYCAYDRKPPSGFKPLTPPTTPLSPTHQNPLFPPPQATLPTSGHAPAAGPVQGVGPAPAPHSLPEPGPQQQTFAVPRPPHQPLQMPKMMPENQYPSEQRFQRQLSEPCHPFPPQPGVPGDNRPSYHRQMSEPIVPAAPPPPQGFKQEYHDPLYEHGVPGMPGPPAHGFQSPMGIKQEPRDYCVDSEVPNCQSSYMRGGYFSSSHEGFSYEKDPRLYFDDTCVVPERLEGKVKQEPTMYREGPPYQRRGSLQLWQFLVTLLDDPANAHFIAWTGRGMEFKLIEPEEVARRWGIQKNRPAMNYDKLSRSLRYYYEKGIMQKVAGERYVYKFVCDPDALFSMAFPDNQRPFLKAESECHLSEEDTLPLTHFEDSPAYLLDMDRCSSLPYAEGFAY
# Chain of HSF1 (Q00613 whole entry): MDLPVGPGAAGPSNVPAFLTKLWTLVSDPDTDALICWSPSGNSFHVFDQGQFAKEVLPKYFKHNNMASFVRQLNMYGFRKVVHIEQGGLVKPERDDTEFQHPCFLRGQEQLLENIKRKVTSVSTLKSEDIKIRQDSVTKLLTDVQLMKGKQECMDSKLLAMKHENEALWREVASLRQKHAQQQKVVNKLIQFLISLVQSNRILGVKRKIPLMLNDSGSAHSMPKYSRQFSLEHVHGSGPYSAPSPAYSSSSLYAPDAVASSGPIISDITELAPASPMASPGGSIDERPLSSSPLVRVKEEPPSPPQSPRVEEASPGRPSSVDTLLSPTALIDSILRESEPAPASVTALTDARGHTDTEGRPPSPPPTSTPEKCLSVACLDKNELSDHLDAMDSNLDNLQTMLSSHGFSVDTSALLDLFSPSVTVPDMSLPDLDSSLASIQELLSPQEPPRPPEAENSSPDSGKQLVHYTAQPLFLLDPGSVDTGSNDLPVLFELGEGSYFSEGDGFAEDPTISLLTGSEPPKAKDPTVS
# Chain of ELF1 (P32519 whole entry): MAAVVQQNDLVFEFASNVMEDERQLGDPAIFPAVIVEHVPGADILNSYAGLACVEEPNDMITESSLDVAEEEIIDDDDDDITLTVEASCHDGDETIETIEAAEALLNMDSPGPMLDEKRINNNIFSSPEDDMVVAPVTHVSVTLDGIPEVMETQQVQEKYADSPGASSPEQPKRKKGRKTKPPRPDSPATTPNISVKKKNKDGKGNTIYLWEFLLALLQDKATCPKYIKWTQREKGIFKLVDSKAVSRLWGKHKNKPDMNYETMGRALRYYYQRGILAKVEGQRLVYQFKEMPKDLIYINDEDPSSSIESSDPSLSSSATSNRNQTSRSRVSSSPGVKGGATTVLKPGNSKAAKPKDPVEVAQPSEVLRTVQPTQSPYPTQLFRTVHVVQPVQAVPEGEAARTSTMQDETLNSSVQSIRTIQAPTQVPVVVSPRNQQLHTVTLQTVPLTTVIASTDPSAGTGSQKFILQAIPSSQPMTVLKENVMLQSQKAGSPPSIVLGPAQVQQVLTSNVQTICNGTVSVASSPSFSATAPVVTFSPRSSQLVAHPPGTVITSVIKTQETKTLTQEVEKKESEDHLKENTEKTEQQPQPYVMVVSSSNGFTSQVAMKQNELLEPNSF
# Chain of SPIB (Q01892 whole entry): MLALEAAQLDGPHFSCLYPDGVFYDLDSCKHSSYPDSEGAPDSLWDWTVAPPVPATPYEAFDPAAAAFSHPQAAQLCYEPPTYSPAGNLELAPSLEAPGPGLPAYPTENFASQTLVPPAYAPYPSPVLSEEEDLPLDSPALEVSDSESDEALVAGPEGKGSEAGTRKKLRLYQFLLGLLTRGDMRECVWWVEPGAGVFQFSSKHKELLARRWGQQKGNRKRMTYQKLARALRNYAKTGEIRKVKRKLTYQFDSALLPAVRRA
sequence,measurement,setting,value
ATAACA,binding signal,FLI1,"1.2 fold enrichment (6-mer frequency, TF over GST control)"
same,binding signal,ELK1,"1.29 fold enrichment (6-mer frequency, TF over GST control)"
same,binding signal,GABPA,"1.22 fold enrichment (6-mer frequency, TF over GST control)"
same,binding signal,ERG,"1.25 fold enrichment (6-mer frequency, TF over GST control)"
same,binding signal,ELF1,"1.28 fold enrichment (6-mer frequency, TF over GST control)"
same,binding signal,EHF,"1.19 fold enrichment (6-mer frequency, TF over GST control)"
same,binding signal,SPI1,"1.16 fold enrichment (6-mer frequency, TF over GST control)"
same,binding signal,SPIB,"1.33 fold enrichment (6-mer frequency, TF over GST control)"
same,binding signal,ELK3,"1.24 fold enrichment (6-mer frequency, TF over GST control)"
same,binding signal,FEV,"1.28 fold enrichment (6-mer frequency, TF over GST control)"
same,binding signal,ETV5,"1.25 fold enrichment (6-mer frequency, TF over GST control)"
same,binding signal,HSF1,"1.2 fold enrichment (6-mer frequency, TF over GST control)"
same,binding signal,SPIC,"1.31 fold enrichment (6-mer frequency, TF over GST control)"
same,binding signal,ELF4,"1.28 fold enrichment (6-mer frequency, TF over GST control)"
same,binding signal,ELK4,"1.2 fold enrichment (6-mer frequency, TF over GST control)"
same,binding signal,ETV2,"1.28 fold enrichment (6-mer frequency, TF over GST control)"
same,binding signal,ELF3,"1.21 fold enrichment (6-mer frequency, TF over GST control)"
same,binding signal,CRX,"1.39 fold enrichment (6-mer frequency, TF over GST control)"
same,binding signal,ETV1,"1.24 fold enrichment (6-mer frequency, TF over GST control)"

# — article PMC7862700, “An all-to-all approach to the identification of sequence-specific readers for epigenetic DNA modifications on cytosine”
